# Experimental data as given in the supplement of paper PMC10037445.
# Over roughly 2,900 compounds, “NF-kB SEAP reporter activity, fold change vs agonist alone” has its median near 0.99; the highest 2% begin near 2.6. What follows is part of a selection rich in the highest values, with near analogues and random picks from the rest.
# Assays:
# RAW-Dual [1] = test: NF-kB SEAP reporter activity, fold change vs agonist alone; cytotoxicity flag (confluency mask): not cytotoxic; higher = enhanced NF-kB activity
# How it was run: (§1)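 RAW-Dual macrophages were seeded in DMEM at 50,000 cells/well in 384-well plates, given 50 nL of library stock by pin tool, and given a PRR agonist 1 h later. Plates were held at 37 °C, 5% CO2 for 20 hours, after which supernatant was read for IRF by QuantiLuc luminescence and for NF-κB by QuantiBlue absorbance at 620 nm. Reporter activity is expressed as fold change over wells that received agonist alone. A well was called cytotoxic when IncuCyte confluency fell below 70% of agonist controls in both mask sets.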
# RAW-Dual [2] = test: NF-kB SEAP reporter activity, fold change vs agonist alone; higher = enhanced NF-kB activity
# How it was run: as §1
# RAW-Dual [3] = test: NF-kB SEAP reporter activity, fold change vs agonist alone; cytotoxicity flag (confluency mask): cytotoxic (confluency <70% of control); higher = enhanced NF-kB activity
# How it was run: as §1
# [4] = agonist: ODN 1826 (TLR9) 0.5 ug/mL
# [5] = agonist: Pam2CSK4 (TLR2/6) 0.1 ug/mL
# [6] = agonist: Pam3CSK4 (TLR2/1) 0.1 ug/mL
# [7] = library stock concentration (final ~1000-fold dilution): 10 mM, cytotoxicity flag (confluency mask): not cytotoxic, agonist: MPLA (TLR4) […]
# [8] = library stock concentration (final ~1000-fold dilution): 10 mM, cytotoxicity flag (confluency mask): cytotoxic (confluency <70% of control), agonist: Imiquimod (TLR7) […]
# [9] = library stock concentration (final ~1000-fold dilution): 10 mM, cytotoxicity flag (confluency mask): cytotoxic (confluency <70% of control), agonist: MPLA (TLR4) […]
# [10] = library stock concentration (final ~1000-fold dilution): 10 mM, cytotoxicity flag (confluency mask): not cytotoxic, agonist: Imiquimod (TLR7) […]
smiles,measurement,setting,value
COc1cc2ncnc(Nc3ccc(F)c(Cl)c3)c2cc1OCCCN1CCOCC1.Cl (library stock concentration (final ~1000-fold dilution): 10 mM),NF-kB SEAP reporter activity,RAW-Dual [1]; agonist: LPS (TLR4) 0.1 ug/mL,1.23
same,NF-kB SEAP reporter activity,RAW-Dual [1]; [4],0.277
same,NF-kB SEAP reporter activity,RAW-Dual [1]; [5],0.967
same,NF-kB SEAP reporter activity,RAW-Dual [1]; [6],0.737
COc1cc2ncnc(Nc3ccc(F)c(Cl)c3)c2cc1OCCCN1CCOCC1.Cl,NF-kB SEAP reporter activity,RAW-Dual [2]; [7],1.29
Nc1nc(Nc2ccc(S(N)(=O)=O)cc2)nn1C(=O)c1c(F)cccc1F,NF-kB SEAP reporter activity,RAW-Dual [2]; [8],1.97
same,NF-kB SEAP reporter activity,RAW-Dual [2]; [9],1.36
CN1CCN(Cc2ccc(Nc3ncc(Cl)c(Nc4ccccc4S(=O)(=O)N(C)C)n3)cc2)CC1 (library stock concentration (final ~1000-fold dilution): 2 mM),NF-kB SEAP reporter activity,RAW-Dual [3]; agonist: LPS (TLR4) 0.1 ug/mL,0.331
same,NF-kB SEAP reporter activity,RAW-Dual [3]; [4],1.3
same,NF-kB SEAP reporter activity,RAW-Dual [3]; [5],0.245
same,NF-kB SEAP reporter activity,RAW-Dual [3]; [6],1.08
CN1C(=O)c2sccc2N(C)c2nc(Nc3ccc(S(N)(=O)=O)cc3)ncc21,NF-kB SEAP reporter activity,RAW-Dual [2]; [10],1.86
same,NF-kB SEAP reporter activity,RAW-Dual [2]; [7],2.45
CN1CCN(Cc2ccc(Nc3ncc(Cl)c(Nc4ccccc4S(=O)(=O)N(C)C)n3)cc2)CC1,NF-kB SEAP reporter activity,"RAW-Dual [2]; library stock concentration (final ~1000-fold dilution): 2 mM, cytotoxicity flag (confluency mask): cytotoxic (confluency <70% of control), agonist: Imiquimod (TLR7) […]",1.37
same,NF-kB SEAP reporter activity,"RAW-Dual [2]; library stock concentration (final ~1000-fold dilution): 2 mM, cytotoxicity flag (confluency mask): cytotoxic (confluency <70% of control), agonist: MPLA (TLR4) […]",0.961
CN1C(=O)c2sccc2N(C)c2nc(Nc3ccc(S(N)(=O)=O)cc3)ncc21 (library stock concentration (final ~1000-fold dilution): 10 mM),NF-kB SEAP reporter activity,RAW-Dual [1]; agonist: LPS (TLR4) 0.1 ug/mL,5.75
same,NF-kB SEAP reporter activity,RAW-Dual [1]; [4],3.02
same,NF-kB SEAP reporter activity,RAW-Dual [1]; [5],1.22
same,NF-kB SEAP reporter activity,RAW-Dual [1]; [6],2.56
Nc1nc(Nc2ccc(S(N)(=O)=O)cc2)nn1C(=O)c1c(F)cccc1F (library stock concentration (final ~1000-fold dilution): 10 mM),NF-kB SEAP reporter activity,RAW-Dual [3]; agonist: LPS (TLR4) 0.1 ug/mL,0.637
same,NF-kB SEAP reporter activity,RAW-Dual [3]; [4],1.29
same,NF-kB SEAP reporter activity,RAW-Dual [3]; [5],0.632
same,NF-kB SEAP reporter activity,RAW-Dual [3]; [6],0.864
COC(=O)c1ccc(O)c(O)c1 (library stock concentration (final ~1000-fold dilution): 10 mM),NF-kB SEAP reporter activity,RAW-Dual [1]; agonist: LPS (TLR4) 0.1 ug/mL,0.81
same,NF-kB SEAP reporter activity,RAW-Dual [1]; [4],0.654
same,NF-kB SEAP reporter activity,RAW-Dual [1]; [5],0.603
same,NF-kB SEAP reporter activity,RAW-Dual [1]; [6],0.553
COC(=O)c1ccc(O)c(O)c1,NF-kB SEAP reporter activity,RAW-Dual [2]; [10],0.731
same,NF-kB SEAP reporter activity,RAW-Dual [2]; [7],1.17
CS(=O)(=O)O.Cn1cc(C2=C(c3cn(CCCSC(=N)N)c4ccccc34)C(=O)NC2=O)c2ccccc21,NF-kB SEAP reporter activity,RAW-Dual [2]; [8],0.13
same,NF-kB SEAP reporter activity,RAW-Dual [2]; [9],0.222
CS(=O)(=O)O.Cn1cc(C2=C(c3cn(CCCSC(=N)N)c4ccccc34)C(=O)NC2=O)c2ccccc21 (library stock concentration (final ~1000-fold dilution): 10 mM),NF-kB SEAP reporter activity,RAW-Dual [3]; agonist: LPS (TLR4) 0.1 ug/mL,0.173
same,NF-kB SEAP reporter activity,RAW-Dual [3]; [4],0.185
same,NF-kB SEAP reporter activity,RAW-Dual [3]; [5],0.0599
same,NF-kB SEAP reporter activity,RAW-Dual [3]; [6],0.138
Cn1cc(C2=C(c3cccc(N)c3)C(=O)NC2=O)c2ccccc21,NF-kB SEAP reporter activity,RAW-Dual [2]; [10],1.55
same,NF-kB SEAP reporter activity,RAW-Dual [2]; [7],1.7
Cn1cc(C2=C(c3ccc(Cl)cc3Cl)C(=O)NC2=O)c2ccccc21,NF-kB SEAP reporter activity,RAW-Dual [2]; [10],1.58
same,NF-kB SEAP reporter activity,RAW-Dual [2]; [7],1.99
Cn1cc(C2=C(c3ccc(Cl)cc3Cl)C(=O)NC2=O)c2ccccc21 (library stock concentration (final ~1000-fold dilution): 10 mM),NF-kB SEAP reporter activity,RAW-Dual [1]; agonist: LPS (TLR4) 0.1 ug/mL,3.23
same,NF-kB SEAP reporter activity,RAW-Dual [1]; [4],2.04
same,NF-kB SEAP reporter activity,RAW-Dual [1]; [5],1.49
same,NF-kB SEAP reporter activity,RAW-Dual [1]; [6],2.34
Cn1cc(C2=C(c3cccc(N)c3)C(=O)NC2=O)c2ccccc21 (library stock concentration (final ~1000-fold dilution): 10 mM),NF-kB SEAP reporter activity,RAW-Dual [1]; agonist: LPS (TLR4) 0.1 ug/mL,1.83
same,NF-kB SEAP reporter activity,RAW-Dual [1]; [4],2.18
same,NF-kB SEAP reporter activity,RAW-Dual [1]; [5],1.59
same,NF-kB SEAP reporter activity,RAW-Dual [1]; [6],2.2
